Compound activity as filed in PubChem BioAssay.
Rows were chosen to be rich in hits. Some 12% of all compounds tested hit in one or more screens of this group.
HP1b binding inh = blocks HP1-beta chromodomain binding to methylated histone tails; 390,000 compounds, 0.56% hits; AlphaScreen HP1-beta / biotin-H3K9me3 peptide binding; Potency, µM (doses to about 114 µM), most hits filed as inhibitors; P83916; also: nearly all actives have a fitted effect of over 70% in size
Target sequence (P83916 whole entry, looked up): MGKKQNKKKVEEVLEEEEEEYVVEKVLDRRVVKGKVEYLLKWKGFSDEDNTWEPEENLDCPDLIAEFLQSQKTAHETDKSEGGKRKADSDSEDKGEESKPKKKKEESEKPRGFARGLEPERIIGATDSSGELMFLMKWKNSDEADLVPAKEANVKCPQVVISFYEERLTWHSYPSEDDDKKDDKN
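HP1-beta protein (50 nM final) preincubated 30 min at room temperature with biotinylated H3(1-18)K9me3 peptide (50 nM) in PBS pH 7.4, 0.01% Tween-20, then compound added for 30 min. AlphaScreen streptavidin donor/nickel chelate acceptor beads (10 ug/mL final), 30 min dark, luminescence read.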
Sfp PPTase inh = Sfp phosphopantetheinyl transferase inhibition; Potency, µM, hits mostly inhibitors; 310,000 compounds, 3.5% hits; AID 1490; Biochemical Sfp PPTase activity, qHTS;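 also: the enzyme is Sfp with the accession as filed and its product quenches rhodamine fluorescence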
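Step 1, compound plus 15 nM Sfp-PPTase, 15 min, room temperature. Step 2, add rhodamine-CoA (5 uM) and BHQ-2-YbbR (12.5 uM). Step 3, read 525/598 nm fluorescence at 0 and 30 min.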
JMJD2A Tudor inh = inhibitors of human JMJD2A Tudor domain; O75164; AlphaScreen JMJD2A-Tudor / H3K4me3 peptide binding; Potency, µM (series often up to 114 µM), usual class: inhibitors; 390,000 compounds, 4.4% hits; AID 504339; also: nearly all actives have a fitted effect of over 50% in size
BAZ2B inh = inhibitors of human BAZ2B bromodomain. AlphaScreen BAZ2B-H3K14Ac peptide displacement. Q9UIF8. Potency, µM (titrated, usually from 114 µM), usual class: inhibitors. 360,000 compounds, 4.4% hits; also: nearly all actives have a fitted effect of over 60% in size
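Inhibition is scored as reduced AlphaScreen emission. The BAZ2B/b-H3(5-23)K14Ac complex (50 nM each) in PBS pH 7.4, 0.01% Tween-20 meets compound (up to 110 uM) for 30 min at RT before bead addition.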
G9a inh = G9a (human) methyltransferase inhibition | Q96KQ7 | G9a H3K9 monomethylation, AlphaScreen, 2 h | Potency, µM (highest dose often 102 µM), most hits filed as inhibitors | 350,000 compounds, 8.8% hits; also: nearly all actives have a fitted effect of over 75% in size
Target sequence (Q96KQ7 913-1193 limits assumed): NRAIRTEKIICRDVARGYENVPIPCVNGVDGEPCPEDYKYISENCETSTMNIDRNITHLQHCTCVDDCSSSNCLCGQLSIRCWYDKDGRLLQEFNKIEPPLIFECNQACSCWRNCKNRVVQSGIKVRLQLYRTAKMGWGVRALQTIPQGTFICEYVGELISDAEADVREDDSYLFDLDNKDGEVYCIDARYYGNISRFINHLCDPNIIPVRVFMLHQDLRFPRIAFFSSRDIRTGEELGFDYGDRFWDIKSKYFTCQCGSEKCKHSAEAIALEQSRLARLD
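Readings reflect AlphaScreen signal from monomethyl-H3K9 antibody detection. HMT at 20 nM; substrate b-H3K9 500 nM; cofactor SAM 20 uM; 2 h RT reaction; compounds tested as titrations in qHTS with 15 min preincubation.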
L3MBTL1 block = blocks human L3MBTL1 | 230,000 compounds, 0.66% hits | AlphaScreen L3MBTL1–H3K9me1 peptide binding | AID 485360 | Potency, µM (series often up to 57.1 µM), usual class: inhibitors | Q9Y468; also: nearly all actives have a fitted effect of over 60% in size
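AlphaScreen assay: L3MBTL1 (50 nM final) was preincubated 30 min at room temperature with biotinylated H3(1-15)K9me1 peptide (75 nM final), then 30 min with library compounds; streptavidin donor and nickel chelate acceptor beads (10 ug/mL final) added, 30 min dark.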
A number is an active result; [ ] = dose if it differs, or a comment. Calls follow the shape of the dose curve; as a rule, active = well fitted curve in the direction sought with a large enough effect; inconclusive = small, poorly fitted or top-dose-only effect, or another doubt; inactive = no such curve, though single readings can be large; an effect the other way counts as inactive or inconclusive.

Screening CCOC(=O)c1cnc(-n2cc(C)cn2)nc1NCc1ccc2c(c1)OCO2 returned HP1b binding inh inactive, Sfp PPTase inh 79.4µM, JMJD2A Tudor inh inconclusive, BAZ2B inh inconclusive, G9a inh inactive[12.7 µM] and L3MBTL1 block inactive.
Screening O=[N+]([O-])c1ccccc1-c1cc(-c2ccccc2O)n[nH]1 returned HP1b binding inh inactive, Sfp PPTase inh inactive, JMJD2A Tudor inh inactive, BAZ2B inh inconclusive, G9a inh inactive and L3MBTL1 block inactive.
For O=[N+]([O-])c1cc(Cl)ccc1NCCc1ccccn1 the results were HP1b binding inh inconclusive, Sfp PPTase inh inactive, JMJD2A Tudor inh 45µM, BAZ2B inh 10µM and G9a inh inconclusive.
CCOC(=O)CCc1c(C)nc(SCCN2CCCC2)c(C#N)c1C was read as HP1b binding inh inactive, Sfp PPTase inh inactive, JMJD2A Tudor inh inactive, BAZ2B inh inactive, G9a inh 40µM and L3MBTL1 block inactive.
CCN(CC)C(=O)[C@H]1C[C@H](CC(=O)NC/C=C(\C)CCC=C(C)C)C(=O)N2CCc3c([nH]c4cc(-c5ccco5)ccc34)[C@]12C was read as HP1b binding inh inconclusive, JMJD2A Tudor inh 32µM and L3MBTL1 block inactive.
For Cc1cc(-c2cccc([N+](=O)[O-])c2)nc2ccccc12 the results were HP1b binding inh inactive, Sfp PPTase inh inactive, JMJD2A Tudor inh inactive, BAZ2B inh inactive, G9a inh 12.6µM and L3MBTL1 block inactive.
O=C(O)C1Nc2c(Cl)cc(Cl)c(Cl)c2C2C=CCC12 (configuration not stated) was read as HP1b binding inh inconclusive and JMJD2A Tudor inh 56µM.
O=[N+]([O-])c1ccc(/C=N/Nc2ccc3ccccc3c2)o1 was read as HP1b binding inh inconclusive, Sfp PPTase inh inactive, JMJD2A Tudor inh 7.1µM, BAZ2B inh 8.9µM, G9a inh 10µM and L3MBTL1 block inconclusive.
c1cc2c(cc1CN1CCN(C3CCCCCC3)CC1)OCO2 was read as HP1b binding inh inconclusive, Sfp PPTase inh 56.2µM, JMJD2A Tudor inh 17.8µM, BAZ2B inh 17.8µM and G9a inh 10µM.
Screening COC(=O)c1ccc(-c2nn(C)c(=O)c3ccccc23)cc1 returned HP1b binding inh inactive, Sfp PPTase inh inactive, JMJD2A Tudor inh inactive, BAZ2B inh inactive, G9a inh inactive and L3MBTL1 block inactive.
`COc1cc(-c2oc3ccc(C)cc3c(=O)c2O)cc(OC)c1OC` gave HP1b binding inh inactive, JMJD2A Tudor inh inactive, BAZ2B inh inactive and G9a inh inactive.
For CC(C)(C)c1ccc(OCCOc2ccc(C(C)(C)C)cc2NC=O)c(NC=O)c1 the results were HP1b binding inh inactive, Sfp PPTase inh 56.2µM, JMJD2A Tudor inh inactive, BAZ2B inh inactive, G9a inh inactive[0.501 µM] and L3MBTL1 block inactive.
Cc1cccc(C)c1N(CC(=O)Nc1cc(Cl)ccc1Oc1ccccc1)S(C)(=O)=O was read as HP1b binding inh inactive, Sfp PPTase inh inactive, JMJD2A Tudor inh inactive, BAZ2B inh inactive, G9a inh 12.6µM and L3MBTL1 block inactive.
Screening O=C(N/N=C/c1cc(Br)ccc1O)c1ccncc1 returned HP1b binding inh inactive, Sfp PPTase inh inactive, JMJD2A Tudor inh 28.2µM, BAZ2B inh 20µM, G9a inh inactive[12.7 µM] and L3MBTL1 block 31.6µM.
Screening CC(=O)NC(C)CCc1ccccc1 (configuration not stated) returned HP1b binding inh inactive, Sfp PPTase inh inactive, JMJD2A Tudor inh inactive, BAZ2B inh inactive, G9a inh inactive and L3MBTL1 block inactive.
`CCS(=O)(=O)N1CCc2cc(C(=O)Nc3ccc(OC)cc3OC)ccc21` gave HP1b binding inh inactive, JMJD2A Tudor inh inactive, BAZ2B inh inactive and G9a inh inactive.
For COc1ccccc1-c1noc(-c2ccc(NCc3cccnc3)c([N+](=O)[O-])c2)n1 the results were HP1b binding inh inactive, JMJD2A Tudor inh inactive, BAZ2B inh inactive and G9a inh inactive.
`CN1CCN(C(=S)c2cn(Cc3ccccc3)c3ccccc23)CC1` gave HP1b binding inh inactive, Sfp PPTase inh inactive, JMJD2A Tudor inh inconclusive, BAZ2B inh inconclusive and G9a inh 45µM.
For COC(=O)c1cc2oc(C)cc2n1CC(=O)N1CCCc2ccccc21 the results were HP1b binding inh inactive, Sfp PPTase inh 56µM, JMJD2A Tudor inh inconclusive, BAZ2B inh 89µM, G9a inh inconclusive and L3MBTL1 block inactive.
`Cc1ccccc1-n1c(SCC(=O)c2c(N)n(C3CC3)c(=O)[nH]c2=O)nnc1N1CCOCC1` gave HP1b binding inh inactive, JMJD2A Tudor inh inactive, BAZ2B inh inactive, G9a inh 10µM and L3MBTL1 block inactive.
For O=C(Nn1c(-c2ccccc2)nc2ccccc2c1=O)c1ccco1 the results were HP1b binding inh inactive, Sfp PPTase inh inactive, JMJD2A Tudor inh inactive, BAZ2B inh inactive, G9a inh inactive and L3MBTL1 block inactive.
Screening CCOC(=O)CSc1nc2sc3c(c2c(=O)n1-c1ccccc1)CC(C(C)C)OC3 (configuration not stated) returned HP1b binding inh inactive, JMJD2A Tudor inh inactive, BAZ2B inh inactive and G9a inh inactive.
`O=c1cc(CO)oc(C(Nc2ccccn2)c2cccc(F)c2)c1O` (configuration not stated) gave HP1b binding inh inconclusive, Sfp PPTase inh 10µM, JMJD2A Tudor inh 20µM, BAZ2B inh inactive, G9a inh 1.26µM and L3MBTL1 block inactive.
COc1ccc(CCNC(=O)CS(=O)(=O)c2cn(CC(=O)N(C(C)C)C(C)C)c3ccccc23)cc1OC was read as HP1b binding inh inactive, Sfp PPTase inh inactive, JMJD2A Tudor inh inactive, BAZ2B inh inactive and G9a inh inactive.
Screening COCC(C)n1c(C)cc(C(=O)COc2ccc(N(C)S(=O)(=O)c3ccc(NC(C)=O)cc3)cc2)c1C (configuration not stated) returned HP1b binding inh inactive, JMJD2A Tudor inh inactive, BAZ2B inh inconclusive, G9a inh 35µM and L3MBTL1 block inactive.
Cc1[nH]n(-c2ccccc2)c(=O)c1N=Nc1ccccc1O was read as HP1b binding inh inactive, Sfp PPTase inh inactive, JMJD2A Tudor inh inconclusive, BAZ2B inh inconclusive, G9a inh inconclusive and L3MBTL1 block inactive.
CC(C)c1ccc(N=C2NN=C(c3cccs3)CS2)cc1 was read as HP1b binding inh inactive, Sfp PPTase inh inactive, JMJD2A Tudor inh inactive, BAZ2B inh inconclusive and G9a inh inactive.
